According to PubChem BioAssay AID2534 (National Center for Advancing Translational Sciences (NCATS), 2010):
Records with an inconclusive call do not appear. The source made the active and inactive calls. Calls come from the whole dose curve; as a rule, active = well fitted curve in the direction sought with a large enough effect; inconclusive = small, poorly fitted or top-dose-only effect, or effect the other way, or another doubt; inactive = no such curve, though single readings can be large or run the other way.

The compounds below were run against Pyruvate kinase PKLR (Homo sapiens) (UniProt P30613) (assay: Secondary Concentration-Response Assay for Activators of Human Reticulocyte Pyruvate Kinase: for Probe SAR). Conditions: purified hPK-R, ATP production, Kinase-Glo luminescence; series mostly up to 57.5 µM.
Text: NIH Chemical Genomics Center [NCGC]
Wael M. Rabeh, Lyudmila Nedyalkova and Hee-Wan Park [Structural Genomics Consortium, 100 College St. Toronto, Ontario, Canada]
Human pyruvate kinase reticulocyte (hPK-R) enzyme was supplied as a highly purified (>95% pure) preparation from Structural Genomics Consortium in Toronto (Ontario, Canada) and assayed for its ability to generate ATP from ADP using phosphoenolpyruvate (PEP) as a substrate. ATP generation was detected in a coupled reaction by luciferase-mediated luminescence, an ATP-dependent process. Pyruvate kinase substrates, PEP and ADP, were present in the assay at Km and approximately 10-fold below Km respectively. The enzyme was assayed at an intermediate level of activity to screen for both inhibitors and activators.
NCGC Assay Protocol Summary for R-isoform
Three uL of substrate mix (at r.t.) in assay buffer (50 mM Imidazole pH7.2, 50 mM KCl, 7 mM MgCl2, 0.01% Tween 20, 0.05% BSA) was dispensed into white solid bottom 1,536 well microtiter plates so that the final concentrations of substrates in the assay were 0.1 mM ADP and 0.5 mM PEP. 23 nL of compound were delivered by a pin tool and 1 uL of enzyme mix (final concentration of 0.1 nM) in assay buffer (4 degree Celsius) was added. Plates were incubated at room temperature for 1 hour. Two uL of detection mix (Kinase-Glo, Promega; at 4 degree Celsius protected from light) was added and luminescence read by a ViewLux (Perkin Elmer) at 1 second exposure/plate. Data were normalized to the uninhibited (row 31). Additionally, a no enzyme and 5-fold enzyme control was dispensed in row 32, split equally between the two conditions.

Pyruvate kinase PKLR (Homo sapiens), sequence (P30613 whole entry, looked up): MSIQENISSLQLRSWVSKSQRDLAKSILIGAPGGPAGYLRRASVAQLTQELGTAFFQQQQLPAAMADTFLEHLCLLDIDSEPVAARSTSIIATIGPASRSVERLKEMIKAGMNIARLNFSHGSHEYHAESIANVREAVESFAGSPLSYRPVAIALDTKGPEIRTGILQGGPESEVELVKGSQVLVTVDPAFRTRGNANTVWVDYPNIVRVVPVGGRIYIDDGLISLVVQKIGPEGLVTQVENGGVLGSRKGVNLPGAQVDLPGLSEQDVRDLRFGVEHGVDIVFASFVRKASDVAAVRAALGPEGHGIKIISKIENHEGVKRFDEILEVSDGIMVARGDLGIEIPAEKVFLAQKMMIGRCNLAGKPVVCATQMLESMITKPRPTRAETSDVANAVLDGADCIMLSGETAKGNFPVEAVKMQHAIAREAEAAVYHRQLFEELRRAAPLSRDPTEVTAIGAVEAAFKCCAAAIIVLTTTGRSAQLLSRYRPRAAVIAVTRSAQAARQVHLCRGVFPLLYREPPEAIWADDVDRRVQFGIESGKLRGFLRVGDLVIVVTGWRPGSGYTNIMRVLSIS

outcome, inactive:
O=C1c2ccccc2C(=O)N1c1nccs1, O=C1CCc2cc(S(=O)(=O)Nc3cccc(F)c3)ccc2N1, O=C1CCc2cc([S+](=O)([O-])NC3CCOCC3)ccc2N1, Cc1c(Cl)cccc1NS(=O)(=O)c1cc2c(cc1F)NC(=O)CC2, Cc1cc(N2C(=O)c3ccccc3C2=O)no1, O=C1CCc2cc(S(=O)(=O)Nc3ccc(Cl)c(Cl)c3)ccc2N1, O=C1c2ccccc2C(=O)N1c1ccc2ccccc2n1, O=C1c2ccccc2C(=O)N1c1cncc2ccccc12, COc1cccc(NS(=O)(=O)c2ccc3c(c2)CCC(=O)N3)c1, O=C1CCc2cc(S(=O)(=O)Nc3cccc(B(O)O)c3)ccc2N1
